# Data from PubChem BioAssay AID589 (National Center for Advancing Translational Sciences (NCATS), 2007).
# Screen size: about 59,000 compounds; about 6,200 (11%) were called active. Roughly 9% stayed inconclusive and do not appear here. Rule as the data show it: active = max dye-equivalent concentration above about 10 nM; inconclusive = mostly about 1.1 nM to 9.6 nM; inactive = weaker than that. The sample as a whole holds a higher share of actives than the screen did.
# Assay: qHTS Assay for Spectroscopic Profiling in 4-MU Spectral Region
# Conditions: compound autofluorescence, 340/450 nm, 4-MU equivalents; active compounds read high
# Outline: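 Intrinsic fluorescence at 340/450 nm (ex/em) was read after 15 min at room temperature in pH 8.0, 100 mM Tris. Each compound concentration expressed as 4-MU-equivalent concentration from a six-point 4-MU standard series on each plate.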
row,Compound,max dye-equivalent concentration
1,COc1ncc2nc(-c3ccc(Cl)cc3)c(=O)n(C)c2n1,27 nM (active)
2,Fc1ccccc1OCCSc1nc2ccccc2o1,inactive
3,Cc1ccnc(SCCn2c(Br)nc3c2c(=O)[nH]c(=O)n3C)n1,inactive
4,CC(=O)N1CCC2(CCCN(Cc3ccccc3)C2)CC1,inactive
5,CCn1nc(NC(=O)c2ccco2)c2cc3ccc(C)cc3nc21,64 nM (active)
6,CCc1nnc(NC(=O)c2nc3nccc(C)n3n2)s1,inactive
7,CCCCCN(C(=O)NC(=O)Nc1ccccc1C)S(C)(=O)=O,inactive
8,Cc1cc(C)c(NC(=O)CS(=O)CC(=O)Nc2cccnc2)c(C)c1 (stereo unspecified),inactive
9,O=C(Nc1ccc(-c2nnc(-c3ccccc3)o2)cc1)c1ccc(Br)o1,37 nM (active)
10,O=S(=O)(c1cccs1)N1CCc2ccccc2C1,inactive
11,Fc1ccc(-c2nnc3sc(-c4ccc5c(c4)OCO5)nn23)cc1,26 nM (active)
12,COc1ccc(C(CNC(=O)c2cccnc2SC)N2CCOCC2)cc1 (stereo unspecified),inactive
13,COc1ccc(-c2nnc(SCC(=O)c3cccs3)o2)c(OC)c1,inactive
14,Cc1ccccc1S(=O)(=O)Cc1ccc(C(=O)NCCN2CCCCC2C)o1 (stereo unspecified),inactive
15,CC(C)NC(=O)N1CC[C@@]2(CCCN(C(=O)c3cccc(F)c3)C2)C1,inactive
16,CNC(=O)c1ccc2nc(NC(C)=O)sc2c1,inactive
17,O=c1c(-c2cccs2)nc2cnc(Oc3ccccc3)nc2n1-c1ccccc1,18 nM (active)
18,CC1(C)C(=O)C2(CCCCC2)C(=O)OC1c1cccs1 (stereo unspecified),inactive
19,CCOC(=O)C1C(=O)OC2(CCCC2)C1C(=O)OCC (stereo unspecified),inactive
20,O=C(CS(=O)(=O)Cc1ccccc1)NCC1CCCO1 (stereo unspecified),inactive
21,COc1ccc(NC(=O)N2CC3(CCN(C(C)=O)CC3)C2)cc1,inactive
22,CCOc1ccc2nc(N3CCCN(C(=O)Nc4ccccc4C)CC3)c(C#N)cc2c1,16 nM (active)
23,CC(C)N(C(=O)COC(=O)c1ccccc1C(=O)N1CCN(c2ccc(F)cc2)CC1)C(C)C,inactive
24,O=S(=O)(Nc1ccccc1N1CCOCC1)c1ccc(Cl)s1,inactive

row,Compound,max dye-equivalent concentration
1,COc1ccc(CCn2c(-c3ccco3)nc3nc4ccccc4nc32)cc1OC,40 nM (active)
2,CC(C)COC(=O)c1ccc(NC(=O)C2C3C=CC(C3)C2C(=O)O)cc1 (stereo unspecified),inactive
3,COC(=O)[C@@H](NC(=O)NCc1cccc(OC)c1)C(C)C,inactive
4,Cc1cc(C(=O)Nc2c(C)n(C)n(-c3ccccc3)c2=O)cs1,inactive
5,CCCCNc1nc2c(c(=O)[nH]c(=O)n2C)n1CCOc1ccccc1,inactive
6,CCOc1ccc(N=NS(=O)(=O)O)cc1,inactive
7,COc1ccccc1-c1nc(NCc2cccs2)c2ccccc2n1,inactive
8,Cc1nc2cnc(Oc3cccc(Cl)c3)nc2n(C2CC2)c1=O,inactive
9,O=C(Cn1nnc(-c2ccc3c(c2)OCO3)n1)NCc1ccco1,inactive
10,COC(=O)COc1ccc2oc(=O)cc(C)c2c1,25 nM (active)
11,CCCC(=O)Nc1ccc(C(=O)NCCCn2ccnc2)cc1,inactive
12,CCOC(=O)N1CCN(C(=O)C2CCN(c3ncnc4c3sc3cccc(F)c34)CC2)CC1,18 nM (active)
13,CCOc1ccc(OCC)c(NC(=O)CSc2nnc(Cn3cnc4ccccc43)n2C)c1,inactive
14,COC(=O)c1cccc(NC(=O)CSc2nc(C)cc(=O)[nH]2)c1,inactive
15,CCC1=C/C(=C\c2ccc3c(c2)OCO3)C(=O)S1,inactive
16,CCOCC(=O)Nc1sc2c(c1C(=O)OCC)CCCC2,inactive
17,CCSc1nc2c(c(=O)[nH]1)C(c1cccnc1)C(C(=O)OC(C)C)=C(C)N2 (stereo unspecified),10 nM (active)
18,CCN(CC(=O)Nc1ccc2c(c1)OCCO2)Cc1cc(=O)oc2cc(C)c(C)cc12,inactive
19,O=c1c(CCc2ccccc2)nc2cncnc2n1C1CC1,inactive
20,COc1cc(OC)cc(-c2nc3nc(C)c(CCC(=O)NCc4ccco4)c(C)n3n2)c1,inactive
21,Cc1nc(NCCN)c(C#N)c2c1COC(C)(C)C2,13 nM (active)
22,O=C(NCCc1ccco1)c1nn(Cc2ccccc2)c(=O)c2ccccc12,inactive
23,C=CCNc1nc(C)nc(OC)n1,inactive
24,CCCC(=O)NC(C)C(c1cccs1)N1CCN(c2ccccc2)CC1 (stereo unspecified),inactive

row,Compound,max dye-equivalent concentration
1,CCc1ccccc1NC1c2ccccc2C(=O)N1c1cccnc1 (stereo unspecified),inactive
2,N#CC(C(=O)c1ccc(S(=O)(=O)N2CCCCCC2)cc1)c1nc2ccccc2[nH]1 (stereo unspecified),24 nM (active)
3,Cc1nn2c3cc(N4CCOCC4)ccc3nc2c2ccccc12,inactive
4,CCN1C(=O)/C(=C\N2CCN(c3cccc(Cl)c3)CC2)SC1=S,inactive
5,Cc1nnc(SCC(N)=O)n1CC1CCCO1 (stereo unspecified),inactive
6,COC(=O)C1=C(N)Oc2cc(C)oc(=O)c2C1c1cccnc1 (stereo unspecified),inactive
7,Cc1ccc2c(CSc3nncs3)cc(=O)oc2c1,inactive
8,COC(=O)c1ccc2c(c1)S(=O)(=O)NC(=NCCCN1CCOCC1)S2,inactive
9,FC(F)(F)c1nnc2sc(-c3ccco3)nn12,inactive
10,CCOC(=O)c1[nH]cnc1C(=O)NC1CCCCC1,inactive
11,COc1ccc(-c2c3c(=O)n(C)c(=O)n(C)c3cn2NC(C)=O)cc1,2200 nM (active)
12,CC(=O)C1=C(O)C(=O)N(c2ccc(S(N)(=O)=O)cc2)C1c1ccccc1F (stereo unspecified),21 nM (active)
13,COc1ccc(-n2c(C)cc(C(=O)CSc3nnc(-c4cccs4)o3)c2C)cc1,inactive
14,CCOc1cccc(-c2nnc3sc(COc4ccc(OC)cc4)nn23)c1,inactive
15,Cn1cccc1C(=O)NC(=O)COC(=O)Cc1coc2ccc3ccccc3c12,30 nM (active)
16,NC(=S)c1ccc(C(N)=S)o1,inactive
17,NC(=O)CSc1c[nH]c2ccccc12,inactive
18,Cc1cc2nc(-c3ccc(NC(=O)c4cccnc4)cc3)oc2cc1C,15 nM (active)
19,O=S(=O)(NCc1ccc2c(c1)OCO2)c1cccc2nsnc12,inactive
20,CCOc1nc(OCC)nc(-n2cc(-c3ccccc3)nn2)n1,inactive
21,COc1ccc2oc(=O)c(C(=O)N3CCCc4ccccc43)cc2c1,inactive
22,O=C1C2(c3ccccc3)CN(CCCO)CC1(c1ccccc1)CN(CCCO)C2,inactive
23,O=C(CSc1nnc(-c2ccc(NS(=O)(=O)c3ccccc3)cc2)o1)NCC1CCCO1 (stereo unspecified),inactive
24,Cc1ccc(C)c(NC(=O)C2CC(=O)N(C(C)C)C2)c1 (stereo unspecified),inactive

row,Compound,max dye-equivalent concentration
1,FC(F)Oc1ccccc1C1CC(c2ccc(Br)s2)Nc2ncnn21 (stereo unspecified),inactive
2,O=C(Nc1cccc(Cl)c1)OCc1ccccn1,inactive
3,CCN1CCc2c(C#N)c(NCc3ccccc3)nc(NCCO)c2C1,430 nM (active)
4,O=S(=O)(NCc1cccnc1)c1ccc(Br)s1,inactive
5,COC(=O)NC1(C(F)(F)F)NC(=O)N(C2CCCCC2)C1=O (stereo unspecified),inactive
6,CCOC(=O)c1cc(C)sc1NC(=O)C1CCC1,inactive
7,COC(=O)c1c(NC(=O)CSc2nncs2)sc2c1CCCCC2,inactive
8,COc1ccccc1NC(=O)C1=C(C)Nc2ncnn2C1c1ccc(C)o1 (stereo unspecified),inactive
9,COc1cccc(N(CC(=O)Nc2cccc(N(C)S(C)(=O)=O)c2)S(C)(=O)=O)c1,inactive
10,COc1ccc(-c2ccc(-c3noc(-c4ccncc4)n3)c(OC)n2)cc1,17 nM (active)
11,COC(=O)c1cn(CC(=O)NCc2cccs2)c2ccccc12,inactive
12,CSCC[C@H](NC(=O)NCc1cccs1)C(=O)O,inactive
13,CCN(c1ccccc1)S(=O)(=O)c1cccc(C(=O)O)c1,inactive
14,Cn1cc(-c2nc3cncnc3n(-c3ccccc3)c2=O)c2ccccc21,inactive
15,COc1ccc(C(=O)N2CCC3(CCCN(C(c4ccccc4)c4ccccc4)C3)CC2)cc1,inactive
16,CCC(CC)C(=O)Nc1cccc(C(=O)N2CCCC2)c1,inactive
17,COc1cccc2cc(C(=O)N(C)C)c(=O)oc12,inactive
18,CCn1c(=N)c(C(=O)NCCCOC)cc2c(=O)n3cccc(C)c3nc21,12000 nM (active)
19,CCOC(=O)c1cc2occc2n1CC(=O)NC1CCC(C)CC1 (stereo unspecified),inactive
20,COc1cccc(NC(=O)c2ccccc2SC)c1,inactive
21,Cc1ccc(C(=O)O)cc1S(=O)(=O)NCC1CCCO1 (stereo unspecified),inactive
22,Cc1cc(=O)[nH]c(SCC(=O)N2c3ccccc3CC2C)n1 (stereo unspecified),inactive
23,CC(Sc1sc(=S)sc1SC(C)C(=O)O)C(=O)O (stereo unspecified),inactive
24,CN(Cc1ccccc1)c1nc2c(c(=O)[nH]c(=O)n2C)n1CCSc1nc2ccccc2[nH]1,inactive

row,Compound,max dye-equivalent concentration
1,O=C1CC2(CCCCC2)Oc2ccc(OCC(=O)N3CCOCC3)cc21,1200 nM (active)
2,Cc1csc(NC(=O)CN2CCCCCC2)n1,inactive
3,Cc1nc2nc(CSc3nc4ccccc4s3)cc(=O)n2[nH]1,inactive
4,Cc1noc(C)c1CSc1nnc2ccc3ccccc3n12,inactive
5,Cn1c2ccccc2c2c(C(=O)N3CCN(c4ccc(F)cc4)CC3)cn(C3CCCC3)c(=O)c21,16 nM (active)
6,COc1ccccc1-c1nc(N2CCN(C)CC2)c2ccccc2n1,inactive
7,CCOC(=O)N1CCN(C(=O)C2CCN(S(C)(=O)=O)CC2)CC1,inactive
8,O=C(c1ccco1)N1CCC2(CC1)CCN(c1ncccn1)CC2,inactive
9,COC(=O)[C@H](C)NC(=O)Nc1ccc(OC(F)(F)F)cc1,inactive
10,Cc1ccccc1-c1nnn(CC(=O)c2ccc(S(=O)(=O)N3CCCC3)cc2)n1,inactive
11,COc1ccccc1C(=O)n1nc(-c2ccccc2)nc1N,inactive
12,CCN(CC)S(=O)(=O)c1cccc(C(=O)Nc2cc(C)nn2-c2nc(C)cc(C)n2)c1,inactive
13,CC(=O)c1cc(C#N)c(SCC(=O)C(C)(C)C)nc1C,inactive
14,Oc1c(C(c2ccccn2)N2CCOCC2)ccc2cccnc12 (stereo unspecified),inactive
15,COC(=O)N1CCC2(CCCN(Cc3ccccc3OC)C2)CC1,inactive
16,CCOC(=O)Cn1c(SC)nc2sc3c(c2c1=O)CC(C)(C)OC3,inactive
17,CCOC(=O)c1sc2nc(CSCC(=O)OCc3ccc(C(=O)OC)o3)[nH]c(=O)c2c1C,inactive
18,CCc1ccc(NC(=O)CSc2nc3ccccc3c(=O)n2CCN2CCOCC2)cc1,inactive
19,CN1CCc2c(sc3c2c(NCc2ccco2)nc2nnnn23)C1,380 nM (active)
20,COc1ccc(N2C(=O)CCC(C(=O)N(C)C3CCCCC3)C2c2ccc(OC)c(OC)c2)cc1 (stereo unspecified),inactive
